According to PubChem BioAssay:
Results filed as inconclusive are left out. Activity calls are given as the source filed them. Unless noted, how the calls were made is not given here. Peptide text beside a SMILES is read from it.

Assays:
[1] = yeast TOR pathway RPL19A-GFP modulators, primary screen, cell-based, S. cerevisiae, multiplex flow cytometry (AID 1862; in the data active means percent of DMSO control GFP below about 86%;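 further: lower values mimic rapamycin by blocking the RPL19A rise seen in DMSO cells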); conditions: S. cerevisiae RPL19A-GFP strain, flow cytometry fluorescence, 3 h; at 10 µM; stronger effect = lower value
[2] = modulators of MEP2-GFP levels in yeast, primary screen, S. cerevisiae, multiplex flow cytometry (AID 1867;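 active means GFP response, as percent of the DMSO control, above the screen-wide mean plus 3 SD, about 139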;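 further: median GFP channel fluorescence of barcode-gated MEP2-GFP cells measured by flow cytometry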); conditions: S. cerevisiae MEP2-GFP strain, 3 h, at 10 µM, stronger effect = higher value
[3] = modulators of CIT2-GFP expression in yeast, primary screen, S. cerevisiae, GFP fusion, multiplex flow cytometry (AID 1870;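 active means percent response above a set limit, the screen-wide mean plus 3 SD, cut at about 130% in these data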;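 further: barcoded CIT2-GFP strain pooled with four other GFP strains with rapamycin as positive control; median GFP fluorescence per well over plate mean of DMSO wells so 100% = DMSO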); conditions: 3 h, at 10 µM, stronger effect = higher value
[4] = modulators of LAP4-GFP expression in yeast, primary screen, S. cerevisiae, multiplex flow cytometry (AID 1873;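 active means GFP signal, as percent of the solvent control, above the screen mean plus 3 SD, about 149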); conditions: 3 h, at 10 µM, stronger effect = higher value
[5] = inhibitors of CD8+ T cell-vesicle binding, pilot screen, LFA-1/ICAM-1 modulator project, MLPCN validation set, flow cytometry (AID 2523;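 active means response below a set limit, under 55% cells CD8-positive and vesicle-bound, and CD8 cells' 90th-percentile brightness under 279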;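 on vesicle binding response: mean PE anti-B7-1 fluorescence of CD8+ cells relative to row control; 100% = QL9-loaded vesicles with DMSO vehicle in the same plate row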); conditions: 2C mouse CD8+ T cells, at 7 µM, stronger effect = lower value; double positive events: measured here: CD8+/vesicle+ event percentage
[6] = molecular target: Integrin beta-1 (Homo sapiens) + Integrin alpha-4 (Homo sapiens) (UniProt P13612+P05556); assay: inhibition of HUTS-21 binding to VLA-4, pilot screen, VLA-4 allosteric modulator project, U937 cells, HUTS-21 mAb, flow cytometry, validation set (AID 2674;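 active means inhibition above 50%, about 3 SD of the validation set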;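 further: antibody binding induced by the VLA-4 ligand LDV present at three times its Kd; 0% = LDV ligand with antibody and no compound and 100% = antibody without LDV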); conditions: HUTS-21 LIBS mAb binding, at 6.7 µM, stronger effect = higher value
Chain of Integrin beta-1 (Homo sapiens) + Integrin alpha-4 (Homo sapiens) (P05556 whole entry, looked up): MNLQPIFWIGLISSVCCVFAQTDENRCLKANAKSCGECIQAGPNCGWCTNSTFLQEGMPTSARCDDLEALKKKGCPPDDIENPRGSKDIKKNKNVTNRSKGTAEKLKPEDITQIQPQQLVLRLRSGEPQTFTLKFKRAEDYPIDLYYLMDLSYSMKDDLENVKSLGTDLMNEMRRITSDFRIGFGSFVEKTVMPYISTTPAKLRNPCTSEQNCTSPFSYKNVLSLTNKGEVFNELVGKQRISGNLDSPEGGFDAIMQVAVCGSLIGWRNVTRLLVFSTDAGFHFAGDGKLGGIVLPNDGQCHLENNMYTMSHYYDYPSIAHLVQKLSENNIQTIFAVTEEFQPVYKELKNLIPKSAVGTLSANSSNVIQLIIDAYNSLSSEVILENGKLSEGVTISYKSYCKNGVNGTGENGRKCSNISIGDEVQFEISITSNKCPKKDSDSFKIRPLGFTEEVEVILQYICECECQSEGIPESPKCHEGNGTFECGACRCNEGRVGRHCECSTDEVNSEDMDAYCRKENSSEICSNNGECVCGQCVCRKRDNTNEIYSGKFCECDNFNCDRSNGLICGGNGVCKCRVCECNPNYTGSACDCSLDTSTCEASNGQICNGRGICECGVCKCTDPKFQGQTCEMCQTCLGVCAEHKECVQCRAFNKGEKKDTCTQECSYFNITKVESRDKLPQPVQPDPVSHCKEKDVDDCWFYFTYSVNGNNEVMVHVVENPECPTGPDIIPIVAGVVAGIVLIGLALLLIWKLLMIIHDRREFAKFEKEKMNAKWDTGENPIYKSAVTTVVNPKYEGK
Chain of Integrin beta-1 (Homo sapiens) + Integrin alpha-4 (Homo sapiens) (P13612 whole entry, looked up): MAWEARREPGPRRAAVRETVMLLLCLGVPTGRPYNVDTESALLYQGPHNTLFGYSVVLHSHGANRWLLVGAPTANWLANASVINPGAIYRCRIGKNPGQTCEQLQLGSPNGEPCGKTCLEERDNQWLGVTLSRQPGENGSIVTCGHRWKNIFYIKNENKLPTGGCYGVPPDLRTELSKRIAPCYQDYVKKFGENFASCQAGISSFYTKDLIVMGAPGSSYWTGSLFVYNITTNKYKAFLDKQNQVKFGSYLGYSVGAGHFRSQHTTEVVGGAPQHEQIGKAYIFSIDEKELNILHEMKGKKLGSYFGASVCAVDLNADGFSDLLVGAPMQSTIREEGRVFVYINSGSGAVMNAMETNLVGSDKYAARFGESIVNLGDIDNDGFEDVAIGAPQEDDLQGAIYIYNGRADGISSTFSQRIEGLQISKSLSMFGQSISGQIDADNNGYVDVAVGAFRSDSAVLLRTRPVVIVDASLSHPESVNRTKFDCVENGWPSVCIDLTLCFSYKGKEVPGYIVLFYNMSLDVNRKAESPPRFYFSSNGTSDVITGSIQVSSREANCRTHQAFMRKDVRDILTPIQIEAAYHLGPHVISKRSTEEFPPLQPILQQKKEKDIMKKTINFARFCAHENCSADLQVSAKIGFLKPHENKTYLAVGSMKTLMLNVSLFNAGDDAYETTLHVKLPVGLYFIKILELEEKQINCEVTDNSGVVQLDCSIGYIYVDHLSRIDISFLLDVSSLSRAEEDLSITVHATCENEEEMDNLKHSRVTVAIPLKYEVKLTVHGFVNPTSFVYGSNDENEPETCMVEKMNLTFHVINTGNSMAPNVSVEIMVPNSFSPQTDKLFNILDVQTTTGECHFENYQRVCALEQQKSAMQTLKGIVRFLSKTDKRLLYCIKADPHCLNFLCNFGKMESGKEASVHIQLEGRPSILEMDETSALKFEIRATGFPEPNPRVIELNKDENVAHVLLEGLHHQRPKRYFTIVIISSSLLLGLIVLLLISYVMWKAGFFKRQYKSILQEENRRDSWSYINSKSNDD

[7] = superoxide lowering in aged yeast cells, pilot screen, validation compound set (AID 2706;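 active means superoxide response below 65% of plate, a cut near 3 SD across the whole screen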;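 further: yeast exposed to compound for one week at 30 degrees C before staining; 100% = mean of all compound wells on the same plate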); conditions: S. cerevisiae aging, superoxide DHE fluorescence; at 10 µM; stronger effect = lower value
[8] = molecular target: Beta-adrenergic receptor kinase 1 (Homo sapiens) (UniProt P25098); assay: GRK2 binders displacing RNA aptamer, biochemical, validation, human GRK2, bead flow cytometry (AID 488806;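 active means aptamer binding inhibition above 30%, about 3 SD of noise from non-fluorescent compounds; inactive means inhibition at or below 30%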); conditions: bead-bound GRK2, FAM-aptamer displacement, at 10 µM, stronger effect = higher value
Chain of Beta-adrenergic receptor kinase 1 (Homo sapiens) (P25098 whole entry, looked up): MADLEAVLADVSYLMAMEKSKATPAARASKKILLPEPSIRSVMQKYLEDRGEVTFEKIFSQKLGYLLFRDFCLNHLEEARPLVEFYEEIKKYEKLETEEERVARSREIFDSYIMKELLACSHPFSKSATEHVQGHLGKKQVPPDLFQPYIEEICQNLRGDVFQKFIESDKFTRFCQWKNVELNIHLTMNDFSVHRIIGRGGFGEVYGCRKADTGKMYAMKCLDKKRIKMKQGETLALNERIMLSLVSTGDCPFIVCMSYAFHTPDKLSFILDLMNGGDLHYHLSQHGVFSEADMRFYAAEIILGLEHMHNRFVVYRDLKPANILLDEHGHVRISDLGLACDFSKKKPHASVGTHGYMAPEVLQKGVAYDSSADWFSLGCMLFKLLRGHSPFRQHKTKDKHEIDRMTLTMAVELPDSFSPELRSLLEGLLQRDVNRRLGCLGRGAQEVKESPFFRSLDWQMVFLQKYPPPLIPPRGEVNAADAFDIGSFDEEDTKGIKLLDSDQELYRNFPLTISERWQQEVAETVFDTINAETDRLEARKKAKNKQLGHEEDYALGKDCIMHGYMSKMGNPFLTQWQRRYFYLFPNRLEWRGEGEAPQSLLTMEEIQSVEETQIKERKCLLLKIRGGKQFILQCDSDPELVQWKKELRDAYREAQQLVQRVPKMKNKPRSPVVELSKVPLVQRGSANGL

[9] = molecular target: AP-2 complex subunit beta (Homo sapiens) (UniProt P63010); assay: inhibitors of arrestin peptide binding to AP2, pilot screen, biochemical, validation set, GST-AP2 beads, flow cytometry (AID 504541;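 active means inhibition above 54%, about 3 SD of non-fluorescent compounds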;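 further: AP2 carries R879A mutation and is captured from E. coli lysate; bead-bound FITC arrestin peptide fluorescence measuring arrestin peptide binding to AP2; 0% = DMSO wells and 100% = excess unlabeled arrestin peptide control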); conditions: FITC arrestin peptide, at 10 µM, stronger effect = higher value
[10] = yeast V-ATPase proton transport modulators, S. cerevisiae, pHLuorin, HTS validation (AID 504600; in the data active means response above about 15%;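 further: plate controls were DMSO for no effect and reference compound for full effect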); conditions: S. cerevisiae pHLuorin cytosolic pH, at 10 µM, stronger effect = higher value
[11] = system: anti-desmoglein-3 scFv antibody binding to human DSG3; assay: inhibitors of anti-DSG3 scFv binding to DSG3, pilot screen, biochemical, validation compound set, bead-based, flow cytometry (AID 588368;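 active means binding below the plate cutoff, the plate median minus 3 SD, with a reading above zero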;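 further: signal is the median channel fluorescence of bead-bound GFP antibody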); conditions: Protein G beads, DSG3-Fc, scFv-GFP binding, at 10 µM, stronger effect = lower value
[12] = system: Botulinum neurotoxin type F light chain protease (Clostridium botulinum); assay: Botulinum neurotoxin type F light chain protease inhibition, multiplex microsphere flow cytometry, validation set (AID 588459); conditions: multiplex microsphere protease substrate cleavage assay, at 10 µM, stronger effect = higher value
[13] = molecular target: Botulinum neurotoxin type A (Clostridium botulinum) (UniProt P0DPI0); assay: BoNT/A light chain protease inhibitors, biochemical, multiplex microsphere flow cytometry, validation set (AID 588460); conditions: at 10 µM, stronger effect = higher value
Chain of Botulinum neurotoxin type A (Clostridium botulinum) (P0DPI0 whole entry, looked up): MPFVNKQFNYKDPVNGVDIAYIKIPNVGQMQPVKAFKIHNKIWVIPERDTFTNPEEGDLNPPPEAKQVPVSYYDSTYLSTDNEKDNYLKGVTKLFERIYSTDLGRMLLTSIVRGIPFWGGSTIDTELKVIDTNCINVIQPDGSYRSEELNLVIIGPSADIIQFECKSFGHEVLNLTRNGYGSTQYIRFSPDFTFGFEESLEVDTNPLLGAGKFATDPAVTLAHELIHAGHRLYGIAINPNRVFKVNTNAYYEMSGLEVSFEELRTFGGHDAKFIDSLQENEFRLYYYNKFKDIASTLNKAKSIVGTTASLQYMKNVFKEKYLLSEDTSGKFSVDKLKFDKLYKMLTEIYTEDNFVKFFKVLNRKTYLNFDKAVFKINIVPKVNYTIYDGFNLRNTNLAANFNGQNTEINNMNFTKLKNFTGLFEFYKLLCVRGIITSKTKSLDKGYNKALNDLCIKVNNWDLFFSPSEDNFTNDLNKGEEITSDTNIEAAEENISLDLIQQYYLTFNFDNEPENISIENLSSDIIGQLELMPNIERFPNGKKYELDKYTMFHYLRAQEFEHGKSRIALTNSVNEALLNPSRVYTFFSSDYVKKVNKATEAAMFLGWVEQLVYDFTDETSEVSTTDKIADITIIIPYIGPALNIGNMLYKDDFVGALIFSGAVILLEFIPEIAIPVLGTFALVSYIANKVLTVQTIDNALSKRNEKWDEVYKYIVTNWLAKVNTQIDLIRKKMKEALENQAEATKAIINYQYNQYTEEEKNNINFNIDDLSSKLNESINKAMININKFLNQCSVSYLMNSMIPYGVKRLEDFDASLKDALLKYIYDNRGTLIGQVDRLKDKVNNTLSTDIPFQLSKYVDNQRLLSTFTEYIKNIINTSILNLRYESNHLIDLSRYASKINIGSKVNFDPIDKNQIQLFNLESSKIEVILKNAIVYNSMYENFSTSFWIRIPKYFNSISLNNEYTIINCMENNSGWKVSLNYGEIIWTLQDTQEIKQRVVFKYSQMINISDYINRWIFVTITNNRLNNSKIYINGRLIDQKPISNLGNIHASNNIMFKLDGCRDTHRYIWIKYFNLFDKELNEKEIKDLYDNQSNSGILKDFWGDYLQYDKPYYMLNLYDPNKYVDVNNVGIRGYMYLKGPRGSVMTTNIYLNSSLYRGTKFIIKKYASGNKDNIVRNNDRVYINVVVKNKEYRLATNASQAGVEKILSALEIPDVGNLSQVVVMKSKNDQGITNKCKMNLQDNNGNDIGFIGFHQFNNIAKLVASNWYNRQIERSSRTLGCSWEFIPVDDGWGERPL

[14] = molecular target: Lethal factor (Bacillus anthracis) (UniProt P15917); assay: Lethal factor protease inhibitors, Bacillus anthracis, multiplex microsphere cleavage assay, validation set (AID 588461); conditions: flow cytometry, at 10 µM, stronger effect = higher value
[15] = inhibitors of fungal efflux pumps CDR1, CDR2, MDR1, pilot screen, validation compound set, multiplex, phenotypic (AID 588506;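 active means efflux inhibition above 0.42, the validation set average plus 4 SD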;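 further: Nile Red retained in cells so higher fluorescence means more efflux inhibition; 0 = negative control wells and 1 = enniatin B 25 µM full block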); conditions: S. cerevisiae pump-expressing triplex, Nile Red efflux flow cytometry; at 10 µM; stronger effect = higher value
[16] = molecular target: ATP-binding cassette sub-family B member 6 (Homo sapiens) (UniProt Q9NP58); assay: ABCB6 transporter inhibitors, pilot screen, K562-ABCB6 cells, flow cytometry, validation set (AID 588550;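 active means inhibition above the screen-wide mean plus 3 SD, about 51%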;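 further: 0% = DMSO wells and 100% = benzethonium chloride 70 µM positive control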); conditions: K562-ABCB6 porphyrin accumulation, 1 h, at 10 µM, stronger effect = higher value
Chain of ATP-binding cassette sub-family B member 6 (Homo sapiens) (Q9NP58 whole entry, looked up): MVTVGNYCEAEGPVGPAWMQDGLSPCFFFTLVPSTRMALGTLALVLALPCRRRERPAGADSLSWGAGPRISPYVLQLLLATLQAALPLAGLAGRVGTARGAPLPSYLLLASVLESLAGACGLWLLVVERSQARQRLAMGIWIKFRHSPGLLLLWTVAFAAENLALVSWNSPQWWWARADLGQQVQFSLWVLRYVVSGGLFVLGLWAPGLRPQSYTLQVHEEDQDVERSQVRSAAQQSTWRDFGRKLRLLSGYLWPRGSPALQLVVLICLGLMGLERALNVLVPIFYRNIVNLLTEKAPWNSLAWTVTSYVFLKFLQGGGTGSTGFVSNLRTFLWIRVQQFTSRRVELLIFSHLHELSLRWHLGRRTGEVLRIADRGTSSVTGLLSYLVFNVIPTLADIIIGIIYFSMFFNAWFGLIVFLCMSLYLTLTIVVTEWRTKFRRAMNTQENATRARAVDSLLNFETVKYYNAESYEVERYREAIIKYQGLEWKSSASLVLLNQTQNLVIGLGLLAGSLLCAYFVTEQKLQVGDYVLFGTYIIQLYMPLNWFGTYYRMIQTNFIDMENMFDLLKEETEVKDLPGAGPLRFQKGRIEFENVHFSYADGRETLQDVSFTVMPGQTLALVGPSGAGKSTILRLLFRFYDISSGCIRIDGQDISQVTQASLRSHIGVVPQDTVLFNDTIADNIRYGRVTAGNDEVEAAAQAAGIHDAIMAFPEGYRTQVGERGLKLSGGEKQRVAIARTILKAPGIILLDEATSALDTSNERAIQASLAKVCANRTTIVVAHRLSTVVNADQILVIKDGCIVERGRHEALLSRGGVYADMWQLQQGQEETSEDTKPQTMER

[17] = promoters of myeloid differentiation in arrested cells, primary screen, cell-based, GFP/MAC1 double positive, flow cytometry, validation set (AID 588685;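 active means differentiation response of at least 50%, scaled between solvent and reference control, from cells with both markers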;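 further: compound exposure lasts four days before antibody staining and flow analysis; 0% = DMSO wells and 100% = 5 µM fulvestrant positive control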); conditions: ER-HoxA9 marrow cells, stronger effect = higher value

| SMILES | percent of DMSO control GFP [1] | GFP response vs DMSO [2] | percent response of DMSO control [3] | GFP response vs DMSO [4] | double positive events [5] [%] | vesicle binding response [5] | inhibition [6] | superoxide response (% of plate) [7] | aptamer binding inhibition [8] | inhibition [9] | response [10] | binding (% of control) [11] | inhibition [12] | inhibition [13] | inhibition [14] | efflux inhibition (fraction of control) [15] | inhibition [16] | differentiation response [17] |
| --- | --- | --- | --- | --- | --- | --- | --- | --- | --- | --- | --- | --- | --- | --- | --- | --- | --- | --- |
| [N-]=[N+]=NC1C[C@H](n2ccc(=O)[nH]c2=O)O[C@@H]1CO (some centres undefined) | 101% (inactive) | 99.9% (inactive) | 106% (inactive) | 101% (inactive) | 56.5 | 185% (inactive) | 9.09% (inactive) | 97.1% (inactive) | -2% (inactive) | 42% (inactive) | -3.04% (inactive) | 97.7% (inactive) | 0.8% (inactive) | -1.5% (inactive) | -5.9% (inactive) | 0.03 (inactive) | 6% (inactive) | -21.2% (inactive) |
| COc1ccc(OC)c(C(O)C(C)N)c1 (centres undefined) | 103% (inactive) | 94.1% (inactive) | 95.4% (inactive) | 87.4% (inactive) | 59.9 | 41.1% (inactive) | 7.85% (inactive) |  | 0% (inactive) | -0.56% (inactive) | 1.5% (inactive) | 105% (inactive) | 2.2% (inactive) | 1.1% (inactive) | 3.1% (inactive) | 0.61 (active) | 10% (inactive) | 24.7% (inactive) |
| Cc1ccc(/C=C2/C(=O)NC(=O)N(C)C2=O)cc1 | 97.4% (inactive) | 96.9% (inactive) | 95.9% (inactive) | 97.4% (inactive) | 53.7 | 135% (inactive) | 20.3% (inactive) | 101% (inactive) | 5% (inactive) | -0.14% (inactive) | -4.11% (inactive) | 97.8% (inactive) | 0.6% (inactive) | 1.8% (inactive) | 6.7% (inactive) | 0.22 (inactive) | 6% (inactive) | -0.2% (inactive) |
| COc1ccc(C(=O)N2CCCC2=O)cc1 | 104% (inactive) | 107% (inactive) | 105% (inactive) | 130% (inactive) | 61.6 | 241% (inactive) | -6.23% (inactive) | 94.5% (inactive) | -4% (inactive) | 61% (active) | 2.82% (inactive) | 100% (inactive) |  |  |  | -0.04 (inactive) | 4% (inactive) | 3.88% (inactive) |
| NCCc1c[nH]c2ccc(F)cc12 | 98.2% (inactive) | 103% (inactive) | 107% (inactive) | 106% (inactive) | 59.2 | 77.4% (inactive) | 18.3% (inactive) | 93.9% (inactive) | -1% (inactive) |  | 6.8% (inactive) | 104% (inactive) | -3.3% (inactive) | -0.7% (inactive) | -4.9% (inactive) | -0.44 (inactive) | 2% (inactive) | 5.73% (inactive) |
| CC[C@@H](CO)NC(=O)[C@@H]1C=C2c3cccc4c3c(cn4C)C[C@H]2N(C)C1 | 103% (inactive) | 103% (inactive) | 99.8% (inactive) | 90.3% (inactive) | 59.1 | 158% (inactive) | 8.15% (inactive) | 108% (inactive) | 2% (inactive) | 0.36% (inactive) | -0.46% (inactive) | 104% (inactive) |  |  | -6.6% (inactive) | 0.56 (active) | 7% (inactive) | 1.41% (inactive) |
| COC1=CC(=O)OC(/C=C/c2ccccc2)C1 (centres undefined) | 102% (inactive) | 105% (inactive) | 105% (inactive) | 104% (inactive) | 56.3 | 194% (inactive) | 13.8% (inactive) | 101% (inactive) | -1% (inactive) | 47% (inactive) | -10.4% (inactive) | 106% (inactive) | 3.9% (inactive) | 1.1% (inactive) | 5.6% (inactive) | 0.06 (inactive) | 4% (inactive) | 22.4% (inactive) |
| Cc1cc(Cl)ccc1OC(C)C(=O)O (centres undefined) | 97.9% (inactive) | 108% (inactive) | 111% (inactive) | 74.8% (inactive) | 58.2 | 208% (inactive) | -6.15% (inactive) | 135% (inactive) | -5% (inactive) | 0.4% (inactive) | 3.15% (inactive) | 105% (inactive) | 3.9% (inactive) | 0.5% (inactive) |  | 0.37 (inactive) | 9% (inactive) | 7.37% (inactive) |
| CC(C)C[C@H](NC(=O)[C@@H]1CCCN1C(=O)[C@@H](N)Cc1ccc(O)cc1)C(=O)NCC(N)=O (H-YPLG-NH2) | 108% (inactive) | 101% (inactive) | 110% (inactive) | 89.3% (inactive) | 63.1 | 186% (inactive) | 0.69% (inactive) | 95.5% (inactive) | 1% (inactive) | 2.65% (inactive) | -0.2% (inactive) | 101% (inactive) | -4.4% (inactive) | -0.2% (inactive) | 1% (inactive) | -0.09 (inactive) | 7% (inactive) | -9.89% (inactive) |
